BAZ2B block – inhibitors of human BAZ2B bromodomain | Q9UIF8 | AlphaScreen BAZ2B-H3K14Ac peptide displacement | 360,000 tested, 4.4% active | Potency, µM (titrated, usually from 114 µM), usual class: inhibitors; also: nearly all actives have a fitted effect of over 60% in size
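BAZ2B 50 nM plus b-H3(5-23)K14Ac 50 nM, PBS pH 7.4/0.01% Tween-20, 30 min RT; compound added (max 110 uM), 30 min RT; streptavidin donor/Ni-chelate acceptor beads 10 ug/mL final, 20 min dark; AlphaScreen read.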
JMJD2A Tudor – blocks the human JMJD2A Tudor domain; Potency, µM (titrated, usually from 114 µM), hits mostly inhibitors; 390,000 tested, 4.4% active; AlphaScreen JMJD2A-Tudor / H3K4me3 peptide binding; also: nearly all actives have a fitted effect of over 50% in size
Target sequence (O75164 whole entry, looked up, the tested form may be a part): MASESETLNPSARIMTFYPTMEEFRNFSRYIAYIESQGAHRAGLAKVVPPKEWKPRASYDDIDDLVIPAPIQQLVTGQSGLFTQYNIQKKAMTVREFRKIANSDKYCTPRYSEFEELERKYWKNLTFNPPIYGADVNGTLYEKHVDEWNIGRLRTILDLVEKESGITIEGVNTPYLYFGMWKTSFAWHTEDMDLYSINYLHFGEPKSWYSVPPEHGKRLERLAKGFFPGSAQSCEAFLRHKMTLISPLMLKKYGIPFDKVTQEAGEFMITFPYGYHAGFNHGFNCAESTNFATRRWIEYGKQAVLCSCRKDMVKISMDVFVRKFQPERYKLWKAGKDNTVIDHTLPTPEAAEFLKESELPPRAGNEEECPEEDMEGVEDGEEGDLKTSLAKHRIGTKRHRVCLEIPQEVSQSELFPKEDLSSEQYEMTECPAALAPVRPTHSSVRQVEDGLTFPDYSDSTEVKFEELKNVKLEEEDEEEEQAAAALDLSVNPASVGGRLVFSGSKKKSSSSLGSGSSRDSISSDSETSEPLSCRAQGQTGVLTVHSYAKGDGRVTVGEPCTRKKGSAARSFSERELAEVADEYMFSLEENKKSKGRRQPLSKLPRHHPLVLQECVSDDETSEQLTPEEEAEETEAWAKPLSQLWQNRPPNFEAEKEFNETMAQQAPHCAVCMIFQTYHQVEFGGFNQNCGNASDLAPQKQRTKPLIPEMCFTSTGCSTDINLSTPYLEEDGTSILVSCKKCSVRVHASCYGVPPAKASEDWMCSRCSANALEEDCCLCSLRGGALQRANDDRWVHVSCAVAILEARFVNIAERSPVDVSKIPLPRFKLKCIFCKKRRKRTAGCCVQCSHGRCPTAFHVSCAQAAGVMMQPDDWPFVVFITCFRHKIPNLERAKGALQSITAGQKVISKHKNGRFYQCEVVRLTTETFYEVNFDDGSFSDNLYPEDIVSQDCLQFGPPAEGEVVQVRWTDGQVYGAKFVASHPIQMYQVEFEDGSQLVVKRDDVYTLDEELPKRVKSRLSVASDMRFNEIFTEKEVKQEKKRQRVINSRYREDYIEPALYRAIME
PLK1 PBD block – blocks phosphopeptide binding to human PLK1 polo-box domain | P53350 | Plk1 PBD binding of FITC phosphopeptide, fluorescence polarization | 360,000 tested, 2.8% active | Potency, µM, actives largely listed as inhibitors; also: series mostly up to about 57 µM; nearly all actives have a fitted effect of over 65% in size
G9a block – G9a (human) methyltransferase inhibition. G9a H3K9 monomethylation, AlphaScreen, 2 h. Potency, µM (highest dose often 102 µM), usual class: inhibitors. 350,000 tested, 8.8% active; also: nearly all actives have a fitted effect of over 75% in size
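AlphaScreen detection with an anti-monomethyl H3K9 antibody quantified product after a 2 h room-temperature reaction containing 500 nM biotinylated H3K9 peptide, 20 µM SAM and 20 nM enzyme, which had been preincubated 15 min with compound.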
VDR inh – inhibitors of human vitamin D receptor; P11473; VDR-SRC2-3 peptide fluorescence polarization, 2 h; Potency, µM, usual class: inhibitors; 400,000 tested, 0.93% active; AID 504847
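VDR–SRC2-3 interaction, FP format. Cmpds 23 nl via pintool, brief spin, 2 h ambient incubation.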
HP1b chromo inh – HP1-beta chromodomain-methylated histone interaction inhibition. AlphaScreen HP1-beta / biotin-H3K9me3 peptide binding. 390,000 tested, 0.56% active. P83916. Potency, µM (top dose mostly 114 µM), hits mostly inhibitors. AID 540317; also: nearly all actives have a fitted effect of over 70% in size
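HP1-beta protein (50 nM final) preincubated 30 min at room temperature with biotinylated H3(1-18)K9me3 peptide (50 nM) in PBS pH 7.4, 0.01% Tween-20, then compound added for 30 min. AlphaScreen streptavidin donor/nickel chelate acceptor beads (10 ug/mL final), 30 min dark, luminescence read.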
Large screens that a line does not name were inactive; ! = not confirmed by another sample. Sampled rows, rich in hits. Any-hit rate of the full collection: about 11%. Calls follow the shape of the dose curve; as a rule, active = well fitted curve in the direction sought with a large enough effect; inconclusive = small, poorly fitted or top-dose-only effect, or another doubt; inactive = no such curve, though single readings can be large; an effect the other way counts as inactive or inconclusive.

Cc1ccc(NS(=O)(=O)c2ccc(NC(=O)C3CC3)cc2)c(C)c1	none
COCC(=O)n1nc(-c2ccccc2)nc1NCc1ccc(N(C)C)cc1	BAZ2B block 31.6µM, JMJD2A Tudor 35.5µM, HP1b chromo inh 50.1µM
CN1CCC(=O)N(CCOc2ccccc2)CC1	BAZ2B block inconclusive, JMJD2A Tudor inconclusive, G9a block 28µM
C/C(N)=C(/C#N)C(=O)COC(=O)c1cc(-c2ccc(Br)cc2)nc2ccccc12	G9a block 1.78µM
COc1ccc(/C(C)=N/OCC(=O)Nc2nc3ccccc3s2)cc1OC	BAZ2B block inconclusive, G9a block 50µM
CON=C1C=C(C)C(=O)C(C)=C1C	none (no result: BAZ2B block, G9a block)
COc1cccc(-c2nnc3sc(C4CCCCC4)nn23)c1	none
Cc1ccc(-n2cc(C(C)(C)C)[nH]c2=S)cc1	BAZ2B block inconclusive, JMJD2A Tudor 45µM, HP1b chromo inh inconclusive
O=C(NN=C1c2ccccc2-c2ccccc21)c1ccccn1	BAZ2B block 50µM, JMJD2A Tudor inconclusive
CC1(c2nnc(-c3cccc(Cl)c3)o2)CC(c2ccccc2)=NO1 (stereo not drawn)	none (no result: BAZ2B block, G9a block)
CN(C)CCOC(=O)[C@@H](c1ccccc1)C1(O)CCCC1	none (no result: BAZ2B block, JMJD2A Tudor, PLK1 PBD block, HP1b chromo inh)
O=C(Nc1ccc(C(=O)O)cc1)/C(=C\c1ccco1)NC(=O)c1ccc(Br)o1	JMJD2A Tudor inconclusive, PLK1 PBD block 30µM, G9a block 35µM, HP1b chromo inh inconclusive
Oc1cccc(/C=N/c2c(-c3ccco3)nc3ccccn23)c1	BAZ2B block 56µM, JMJD2A Tudor inconclusive, G9a block 50µM, HP1b chromo inh inconclusive
O=C(CSc1n[nH]c(=O)[nH]c1=O)Nc1ccc2c(c1)C(=O)c1ccccc1C2=O	BAZ2B block 50µM, JMJD2A Tudor inconclusive, PLK1 PBD block 6.7µM, VDR inh inconclusive, HP1b chromo inh 11µM (no result: G9a block)
CCCCN1C(=O)Cc2c1nc(N)c1c(N)nc(N(CCC)CCC)c(C#N)c21	G9a block 40µM, VDR inh inconclusive, HP1b chromo inh inconclusive
O=C(COC(=O)CCC1CCCC1)Nc1ccccc1Br	none
CCNc1nc(NCC)nc(N/N=C/c2ccc(N(C)C)cc2)n1	BAZ2B block 45µM, JMJD2A Tudor inconclusive, G9a block 50µM
COCC(C)Nc1ncnc2c1cnn2-c1ccc(C)c(C)c1 (stereo not drawn)	none (no result: PLK1 PBD block)
CCOc1ccc(N2C(=O)CC(SC(=NC)Nc3ccc(F)cc3)C2=O)cc1 (stereo not drawn)	none
Cc1ccc(NC(=S)N2CCN(S(=O)(=O)c3ccccc3)CC2)cc1C	BAZ2B block inconclusive (no result: G9a block)
N=C(N)n1c(N)nc2ccccc2c1=O	none
CCOC(=O)C(=O)CC(=O)c1ccc2c(c1)OCCO2	BAZ2B block 50µM, G9a block 20µM
Cc1ccc(/C=N/Nc2nc3ccccc3s2)o1	BAZ2B block inconclusive, JMJD2A Tudor inconclusive, G9a block inconclusive
CCOc1ccccc1Nc1nc(-c2sc(NC(=O)c3cccc(Cl)c3)nc2C)cs1	BAZ2B block inconclusive, JMJD2A Tudor inconclusive, PLK1 PBD block inconclusive, G9a block 40µM, VDR inh inconclusive, HP1b chromo inh inconclusive
CC1CN(C(=S)NC2CCCC2)CC(C)O1 (stereo not drawn)	none (no result: G9a block)
CCOC(=O)[C@]12CCC=C1N(Cc1ccc3c(c1)OCO3)C(=O)[C@H](CC(=O)NCC13CC4CC(CC(C4)C1)C3)C2	none (no result: BAZ2B block, JMJD2A Tudor, G9a block, VDR inh, HP1b chromo inh)
C/C(N)=C(/C#N)C(=O)CSc1nc2ccc(C)cc2[nH]1	G9a block 16µM
CC(C)Cn1c(-c2ccc(S(=O)(=O)N3CCCC3)cc2)csc1=Nc1ccccc1	BAZ2B block inconclusive, JMJD2A Tudor inconclusive, G9a block 8.9µM (no result: PLK1 PBD block)
CN(C)c1cccc(NC(=O)C2(C)CC2(Cl)Cl)c1 (stereo not drawn)	none
CC(=O)c1ccc(N2CCN(C(=O)CCC(=O)c3cccs3)CC2)cc1	none
COc1ccc(NC(=S)NC(NC(=O)/C=C/c2ccccc2)C(Cl)(Cl)Cl)cc1 (stereo not drawn)	none
Cn1c(CSc2nc3ccccc3s2)nnc1SCC(=O)NCc1cccnc1	none (no result: BAZ2B block, G9a block)
COc1cc(CC(=O)OCn2nnc3ccccc3c2=O)cc(OC)c1OC	none
O=C(O)CNS(=O)(=O)c1ccc2c(c1)C(=O)c1cc(S(=O)(=O)NCC(=O)O)ccc1-2	G9a block 44.7µM
COC(=O)c1sccc1NC(=O)c1cc(-c2ccc(C)cc2)nc2ccccc12	none (no result: G9a block)
COc1ccc(NC(=O)C2CCC(CNS(=O)(=O)c3cccc4nsnc34)CC2)cc1OC (stereo not drawn)	none (no result: PLK1 PBD block)
COc1ccccc1N1CCN(/N=C/c2ccc(C(=O)O)cc2)CC1	none
COc1ccc(-n2nc([N+](=O)[O-])c(=NCCc3ccc(C)cc3)n2O)cc1	BAZ2B block inconclusive, JMJD2A Tudor 50µM, G9a block inconclusive, HP1b chromo inh inconclusive
CN(C)S(=O)(=O)c1cccc(NC(=O)c2ccc(S(=O)(=O)N3CCCCC3)cc2)c1	JMJD2A Tudor 89µM, G9a block inconclusive
N#CC(C#N)=C(N)/C(C#N)=C/c1cc(O)c(O)c(O)c1	BAZ2B block 11µM, JMJD2A Tudor 18µM, G9a block 5.6µM, VDR inh 40µM!, HP1b chromo inh 18µM
O=c1ccc(-c2ccccc2)nn1Cc1c(F)cccc1Cl	none (no result: PLK1 PBD block)
CCc1nc2c(cnn2-c2ccc(F)cc2)c(=O)n1-c1ccc(N2CCC(C)CC2)cc1	G9a block inconclusive
OCC1O[C@H]([S-])[C@H](O)[C@@H](O)[C@@H]1O.[Au+] (stereo partly drawn)	G9a block 0.21µM, VDR inh 2.8µM (no result: BAZ2B block, JMJD2A Tudor, PLK1 PBD block, HP1b chromo inh)
Cc1ccc(C(=O)NC(=S)NNC(=O)c2ccc([N+](=O)[O-])cc2)cc1	none
Cn1c(OCc2ccco2)nc2c1c(=O)n(Cc1ccc(Cl)c(Cl)c1)c(=O)n2C	PLK1 PBD block 12µM, G9a block inconclusive
Cn1ccsc1=NC(=O)c1cccc(OC(F)F)c1	none
Brc1ccccc1Cn1c(-c2cscn2)nc2ccccc21	JMJD2A Tudor inconclusive
COc1cc(S(=O)(=O)Nc2ncccc2C)c(OC)cc1Cl	none
CC(=Nc1cccc(C)c1)c1sc2ccccc2c1O	JMJD2A Tudor inconclusive
COc1cccc(NC(=O)C2CCN(S(=O)(=O)c3cc(-c4noc(C)n4)ccc3C)CC2)c1	none (no result: PLK1 PBD block)
O=C(/C(=C/O)N=Nc1ccccc1)c1cccs1	BAZ2B block 22µM, PLK1 PBD block inconclusive, G9a block 35µM, HP1b chromo inh 45µM
CCOc1cc(-c2cc(-c3ccc(C)o3)nc(N)c2C#N)ccc1O	G9a block 39.8µM
CCC1CCC2(CC1)NC(=O)N(CC(=O)Nc1cccc(S(=O)(=O)N(C)c3ccccc3)c1)C2=O (stereo not drawn)	G9a block 5.6µM
CCc1nn(CC(=O)N2CCCCC2)c(=O)c2cc3occc3n12	none (no result: PLK1 PBD block)
COc1ccc(-c2nnc(OCc3nc4ccccc4n3C)c3ccccc23)cc1	JMJD2A Tudor 50.1µM, PLK1 PBD block 18.9µM, VDR inh inconclusive
O=C(NNC(=S)Nc1ccccc1)c1ccccc1[N+](=O)[O-]	G9a block 32µM
Cc1ccc2nc(-c3ccsc3)c(NC3CCCC3)n2c1	none

High-throughput results as filed in PubChem BioAssay.
